# Where a chain is given by its changes, count along the chain named.
# Experiments:
# Assay in all cases: PBM; 200 nM protein, PBS
# Details in all cases: dsDNA, one strand shown
# [1] = target: NKX2-5 (Homo sapiens, UniProt P52952 125-210, R139K)
# [2] = target: T1, SIX6 (Homo sapiens, UniProt O95475 114-200, L167I)
# T1 sequence: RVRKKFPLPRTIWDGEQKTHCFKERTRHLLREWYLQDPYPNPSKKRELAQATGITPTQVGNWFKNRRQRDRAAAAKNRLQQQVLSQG
# [3] = target: T2, SIX6 (Homo sapiens, UniProt O95475 114-200, L143V)
# T2 sequence: T1 sequence with L30V, I54L
# [4] = target: PRRX1 (Homo sapiens, UniProt P54821 80-166, F113S)
# Chain of PRRX1 (Homo sapiens, UniProt P54821 80-166, F113S) (P54821 80-166 F113S): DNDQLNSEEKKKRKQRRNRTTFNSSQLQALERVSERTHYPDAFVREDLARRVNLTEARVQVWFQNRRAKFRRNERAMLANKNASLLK
# [5] = target: T3, SIX6 (Homo sapiens, UniProt O95475 114-200, H141N)
# T3 sequence: T1 sequence with H28N, I54L
# [6] = target: T4, SIX6 (Homo sapiens, UniProt O95475 114-200, T165P)
# T4 sequence: T1 sequence with T52P, I54L
# [7] = target: T5, SIX6 (Homo sapiens, UniProt O95475 114-200, L167M)
# T5 sequence: T1 sequence with I54M
# [8] = target: T6, SIX6 (Homo sapiens, UniProt O95475 114-200, L143M)
# T6 sequence: T1 sequence with L30M, I54L
# [9] = target: T7, SIX6 (Homo sapiens, UniProt O95475 114-200, L143I)
# T7 sequence: T1 sequence with L30I, I54L
# [10] = target: T8, SIX6 (Homo sapiens, UniProt O95475 114-200, T165G)
# T8 sequence: T1 sequence with T52G, I54L
# [11] = target: T9, SIX6 (Homo sapiens, UniProt O95475 114-200, T139Q)
# T9 sequence: T1 sequence with T26Q, I54L
# [12] = target: T10, SIX6 (Homo sapiens, UniProt O95475 114-200, T165A)
# T10 sequence: T1 sequence with T52A, I54L
# [13] = target: T11, SIX6 (Homo sapiens, UniProt O95475 114-200, L167V)
# T11 sequence: T1 sequence with I54V
# [14] = target: T12, SIX6 (Homo sapiens, UniProt O95475 114-200)
# T12 sequence: T1 sequence with I54L
# [15] = target: T13, SIX6 (Homo sapiens, UniProt O95475 114-200, T165I)
# T13 sequence: T1 sequence with T52I, I54L
# [16] = target: PRRX1 (Homo sapiens, UniProt P54821 80-166)
# Chain of PRRX1 (Homo sapiens, UniProt P54821 80-166) (P54821 80-166): as the sequence (P54821 80-166 F113S) above, with S34F counted along it
# [17] = target: NKX2-5 (Homo sapiens, UniProt P52952 125-210)
# Chain of NKX2-5 (Homo sapiens, UniProt P52952 125-210) (P52952 125-210): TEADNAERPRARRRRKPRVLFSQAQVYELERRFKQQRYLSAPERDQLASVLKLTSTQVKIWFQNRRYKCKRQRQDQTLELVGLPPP
# [18] = target: HOXC9 (Homo sapiens, UniProt P31274 178-260, K195R)
# Chain of HOXC9 (Homo sapiens, UniProt P31274 178-260, K195R) (P31274 178-260 K195R): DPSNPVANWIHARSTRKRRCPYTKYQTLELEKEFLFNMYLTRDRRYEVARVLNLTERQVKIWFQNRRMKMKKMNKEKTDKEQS
# [19] = target: HOXC9 (Homo sapiens, UniProt P31274 178-260)
# Chain of HOXC9 (Homo sapiens, UniProt P31274 178-260) (P31274 178-260): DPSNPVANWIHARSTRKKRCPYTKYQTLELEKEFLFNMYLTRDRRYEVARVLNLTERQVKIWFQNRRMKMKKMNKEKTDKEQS
# [20] = target: ALX3 (Homo sapiens, UniProt O95076 139-225, N203Q)
# Chain of ALX3 (Homo sapiens, UniProt O95076 139-225, N203Q) (O95076 139-225 N203Q): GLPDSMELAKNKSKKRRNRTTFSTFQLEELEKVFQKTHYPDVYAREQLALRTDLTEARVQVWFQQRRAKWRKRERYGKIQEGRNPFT
# [21] = target: HOXC9 (Homo sapiens, UniProt P31274 178-260, R193K)
# Chain of HOXC9 (Homo sapiens, UniProt P31274 178-260, R193K) (P31274 178-260 R193K): as the sequence (P31274 178-260) above, with R16K counted along it
# [22] = target: ALX3 (Homo sapiens, UniProt O95076 139-225)
# Chain of ALX3 (Homo sapiens, UniProt O95076 139-225) (O95076 139-225): as the sequence (O95076 139-225 N203Q) above, with Q65N counted along it
# [23] = target: PROP1 (Homo sapiens, UniProt O75360 56-141)
# Chain of PROP1 (Homo sapiens, UniProt O75360 56-141) (O75360 56-141): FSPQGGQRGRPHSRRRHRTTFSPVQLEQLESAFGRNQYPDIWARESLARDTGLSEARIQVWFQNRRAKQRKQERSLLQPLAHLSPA
# [24] = target: PROP1 (Homo sapiens, UniProt O75360 56-141, R99H)
# Chain of PROP1 (Homo sapiens, UniProt O75360 56-141, R99H) (O75360 56-141 R99H): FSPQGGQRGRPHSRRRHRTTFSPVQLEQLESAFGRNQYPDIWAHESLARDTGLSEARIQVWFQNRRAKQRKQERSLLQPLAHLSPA
# [25] = target: ALX3 (Homo sapiens, UniProt O95076 139-225, L168Q)
# Chain of ALX3 (Homo sapiens, UniProt O95076 139-225, L168Q) (O95076 139-225 L168Q): as the sequence (O95076 139-225 N203Q) above, with L30Q, Q65N counted along it
# [26] = target: HOXC9 (Homo sapiens, UniProt P31274 178-260, R222W)
# Chain of HOXC9 (Homo sapiens, UniProt P31274 178-260, R222W) (P31274 178-260 R222W): as the sequence (P31274 178-260) above, with R45W counted along it
# [27] = target: ALX3 (Homo sapiens, UniProt O95076 139-225, L168V)
# Chain of ALX3 (Homo sapiens, UniProt O95076 139-225, L168V) (O95076 139-225 L168V): as the sequence (O95076 139-225 N203Q) above, with L30V, Q65N counted along it
# [28] = target: PROP1 (Homo sapiens, UniProt O75360 56-141, F88S)
# Chain of PROP1 (Homo sapiens, UniProt O75360 56-141, F88S) (O75360 56-141 F88S): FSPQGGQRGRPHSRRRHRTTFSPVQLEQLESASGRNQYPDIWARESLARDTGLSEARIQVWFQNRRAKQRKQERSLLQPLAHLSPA
# [29] = target: ALX3 (Homo sapiens, UniProt O95076 139-225, N203S)
# Chain of ALX3 (Homo sapiens, UniProt O95076 139-225, N203S) (O95076 139-225 N203S): as the sequence (O95076 139-225 N203Q) above, with Q65S counted along it
# [30] = target: HOXB6 (Homo sapiens, UniProt P17509 132-218, K202E)
# Chain of HOXB6 (Homo sapiens, UniProt P17509 132-218, K202E) (P17509 132-218 K202E): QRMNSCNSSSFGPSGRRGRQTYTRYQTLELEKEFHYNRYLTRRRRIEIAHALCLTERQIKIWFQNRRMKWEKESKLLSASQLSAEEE
# [31] = target: VAX1 (Homo sapiens, UniProt Q5SQQ9 86-172)
# Chain of VAX1 (Homo sapiens, UniProt Q5SQQ9 86-172) (Q5SQQ9 86-172): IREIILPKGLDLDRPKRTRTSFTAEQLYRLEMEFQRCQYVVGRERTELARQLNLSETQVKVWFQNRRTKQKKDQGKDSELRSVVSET
# [32] = target: VAX1 (Homo sapiens, UniProt Q5SQQ9 86-172, T142I)
# Chain of VAX1 (Homo sapiens, UniProt Q5SQQ9 86-172, T142I) (Q5SQQ9 86-172 T142I): as the sequence (Q5SQQ9 86-172) above, with T57I counted along it
# [33] = target: VAX1 (Homo sapiens, UniProt Q5SQQ9 86-172, K157R)
# Chain of VAX1 (Homo sapiens, UniProt Q5SQQ9 86-172, K157R) (Q5SQQ9 86-172 K157R): as the sequence (Q5SQQ9 86-172) above, with K72R counted along it
# [34] = target: HOXB6 (Homo sapiens, UniProt P17509 132-218)
# Chain of HOXB6 (Homo sapiens, UniProt P17509 132-218) (P17509 132-218): as the sequence (P17509 132-218 K202E) above, with E71K counted along it
# [35] = target: HOXA4 (Homo sapiens, UniProt Q00056 201-287, W262R)
# Chain of HOXA4 (Homo sapiens, UniProt Q00056 201-287, W262R) (Q00056 201-287 W262R): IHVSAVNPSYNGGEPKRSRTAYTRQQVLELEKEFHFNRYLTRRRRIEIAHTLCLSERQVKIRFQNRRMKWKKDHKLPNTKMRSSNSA
# [36] = target: HOXA4 (Homo sapiens, UniProt Q00056 201-287, R217L)
# Chain of HOXA4 (Homo sapiens, UniProt Q00056 201-287, R217L) (Q00056 201-287 R217L): as the sequence (Q00056 201-287 W262R) above, with R17L, R62W counted along it
# [37] = target: HOXA4 (Homo sapiens, UniProt Q00056 201-287)
# Chain of HOXA4 (Homo sapiens, UniProt Q00056 201-287) (Q00056 201-287): as the sequence (Q00056 201-287 W262R) above, with R62W counted along it
# [38] = target: HOXA4 (Homo sapiens, UniProt Q00056 201-287, W262F)
# Chain of HOXA4 (Homo sapiens, UniProt Q00056 201-287, W262F) (Q00056 201-287 W262F): as the sequence (Q00056 201-287 W262R) above, with R62F counted along it
# [39] = target: HOXA2 (Homo sapiens, UniProt O43364 129-215, R185T)
# Chain of HOXA2 (Homo sapiens, UniProt O43364 129-215, R185T) (O43364 129-215 R185T): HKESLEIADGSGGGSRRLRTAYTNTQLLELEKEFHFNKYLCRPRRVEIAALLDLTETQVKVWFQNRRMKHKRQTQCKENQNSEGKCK
# [40] = target: HOXA2 (Homo sapiens, UniProt O43364 129-215, R185K)
# Chain of HOXA2 (Homo sapiens, UniProt O43364 129-215, R185K) (O43364 129-215 R185K): as the sequence (O43364 129-215 R185T) above, with T57K counted along it
# [41] = target: HOXA2 (Homo sapiens, UniProt O43364 129-215, Y150S)
# Chain of HOXA2 (Homo sapiens, UniProt O43364 129-215, Y150S) (O43364 129-215 Y150S): as the sequence (O43364 129-215 R185T) above, with Y22S, T57R counted along it
# [42] = target: HOXA2 (Homo sapiens, UniProt O43364 129-215)
# Chain of HOXA2 (Homo sapiens, UniProt O43364 129-215) (O43364 129-215): as the sequence (O43364 129-215 R185T) above, with T57R counted along it
# Chain of NKX2-5 (Homo sapiens, UniProt P52952 125-210, R139K) (P52952 125-210 R139K): as the sequence (P52952 125-210) above, with R15K counted along it
sequence,measurement,setting,value
CGGCGCCG,binding signal,[1],"9.06 upbm affinity estimate (log intensity, higher = more binding, comparable within an allelic series)"
same,binding signal,[2],"8.88 upbm affinity estimate (log intensity, higher = more binding, comparable within an allelic series)"
same,binding signal,[3],"8.75 upbm affinity estimate (log intensity, higher = more binding, comparable within an allelic series)"
same,binding signal,[4],"9.2 upbm affinity estimate (log intensity, higher = more binding, comparable within an allelic series)"
same,binding signal,[5],"8.89 upbm affinity estimate (log intensity, higher = more binding, comparable within an allelic series)"
same,binding signal,[6],"9.09 upbm affinity estimate (log intensity, higher = more binding, comparable within an allelic series)"
same,binding signal,[7],"8.86 upbm affinity estimate (log intensity, higher = more binding, comparable within an allelic series)"
same,binding signal,[8],"8.74 upbm affinity estimate (log intensity, higher = more binding, comparable within an allelic series)"
same,binding signal,[9],"8.87 upbm affinity estimate (log intensity, higher = more binding, comparable within an allelic series)"
same,binding signal,[10],"8.96 upbm affinity estimate (log intensity, higher = more binding, comparable within an allelic series)"
same,binding signal,[11],"8.91 upbm affinity estimate (log intensity, higher = more binding, comparable within an allelic series)"
same,binding signal,[12],"8.83 upbm affinity estimate (log intensity, higher = more binding, comparable within an allelic series)"
same,binding signal,[13],"8.85 upbm affinity estimate (log intensity, higher = more binding, comparable within an allelic series)"
same,binding signal,[14],"8.9 upbm affinity estimate (log intensity, higher = more binding, comparable within an allelic series)"
same,binding signal,[15],"8.84 upbm affinity estimate (log intensity, higher = more binding, comparable within an allelic series)"
same,binding signal,[16],"9.48 upbm affinity estimate (log intensity, higher = more binding, comparable within an allelic series)"
same,binding signal,[17],"9.14 upbm affinity estimate (log intensity, higher = more binding, comparable within an allelic series)"
ACGGGGGC,binding signal,[1],"9.14 upbm affinity estimate (log intensity, higher = more binding, comparable within an allelic series)"
same,binding signal,[18],"9.65 upbm affinity estimate (log intensity, higher = more binding, comparable within an allelic series)"
same,binding signal,[19],"9.77 upbm affinity estimate (log intensity, higher = more binding, comparable within an allelic series)"
same,binding signal,[20],"7.66 upbm affinity estimate (log intensity, higher = more binding, comparable within an allelic series)"
same,binding signal,[21],"9.64 upbm affinity estimate (log intensity, higher = more binding, comparable within an allelic series)"
same,binding signal,[22],"7.79 upbm affinity estimate (log intensity, higher = more binding, comparable within an allelic series)"
same,binding signal,[23],"6.75 upbm affinity estimate (log intensity, higher = more binding, comparable within an allelic series)"
same,binding signal,[24],"6.67 upbm affinity estimate (log intensity, higher = more binding, comparable within an allelic series)"
same,binding signal,[25],"7.65 upbm affinity estimate (log intensity, higher = more binding, comparable within an allelic series)"
same,binding signal,[26],"9.54 upbm affinity estimate (log intensity, higher = more binding, comparable within an allelic series)"
same,binding signal,[27],"7.65 upbm affinity estimate (log intensity, higher = more binding, comparable within an allelic series)"
same,binding signal,[28],"6.19 upbm affinity estimate (log intensity, higher = more binding, comparable within an allelic series)"
same,binding signal,[29],"7.62 upbm affinity estimate (log intensity, higher = more binding, comparable within an allelic series)"
same,binding signal,[17],"9.01 upbm affinity estimate (log intensity, higher = more binding, comparable within an allelic series)"
CCTACGGA,binding signal,[1],"8.68 upbm affinity estimate (log intensity, higher = more binding, comparable within an allelic series)"
same,binding signal,[30],"9.05 upbm affinity estimate (log intensity, higher = more binding, comparable within an allelic series)"
same,binding signal,[31],"7.04 upbm affinity estimate (log intensity, higher = more binding, comparable within an allelic series)"
same,binding signal,[32],"7.2 upbm affinity estimate (log intensity, higher = more binding, comparable within an allelic series)"
same,binding signal,[33],"7.03 upbm affinity estimate (log intensity, higher = more binding, comparable within an allelic series)"
same,binding signal,[17],"8.68 upbm affinity estimate (log intensity, higher = more binding, comparable within an allelic series)"
same,binding signal,[34],"8.95 upbm affinity estimate (log intensity, higher = more binding, comparable within an allelic series)"
CAGCCCCC,binding signal,[1],"8.75 upbm affinity estimate (log intensity, higher = more binding, comparable within an allelic series)"
same,binding signal,[35],"9.74 upbm affinity estimate (log intensity, higher = more binding, comparable within an allelic series)"
same,binding signal,[36],"9.65 upbm affinity estimate (log intensity, higher = more binding, comparable within an allelic series)"
same,binding signal,[37],"9.71 upbm affinity estimate (log intensity, higher = more binding, comparable within an allelic series)"
same,binding signal,[31],"7.33 upbm affinity estimate (log intensity, higher = more binding, comparable within an allelic series)"
same,binding signal,[32],"7.4 upbm affinity estimate (log intensity, higher = more binding, comparable within an allelic series)"
same,binding signal,[38],"9.62 upbm affinity estimate (log intensity, higher = more binding, comparable within an allelic series)"
same,binding signal,[33],"7.13 upbm affinity estimate (log intensity, higher = more binding, comparable within an allelic series)"
same,binding signal,[17],"8.67 upbm affinity estimate (log intensity, higher = more binding, comparable within an allelic series)"
CAGCGGCC,binding signal,[1],"8.81 upbm affinity estimate (log intensity, higher = more binding, comparable within an allelic series)"
same,binding signal,[2],"8.85 upbm affinity estimate (log intensity, higher = more binding, comparable within an allelic series)"
same,binding signal,[3],"8.77 upbm affinity estimate (log intensity, higher = more binding, comparable within an allelic series)"
same,binding signal,[5],"8.79 upbm affinity estimate (log intensity, higher = more binding, comparable within an allelic series)"
same,binding signal,[6],"8.97 upbm affinity estimate (log intensity, higher = more binding, comparable within an allelic series)"
same,binding signal,[7],"8.8 upbm affinity estimate (log intensity, higher = more binding, comparable within an allelic series)"
same,binding signal,[8],"8.83 upbm affinity estimate (log intensity, higher = more binding, comparable within an allelic series)"
same,binding signal,[9],"8.89 upbm affinity estimate (log intensity, higher = more binding, comparable within an allelic series)"
same,binding signal,[10],"8.88 upbm affinity estimate (log intensity, higher = more binding, comparable within an allelic series)"
same,binding signal,[39],"7.12 upbm affinity estimate (log intensity, higher = more binding, comparable within an allelic series)"
same,binding signal,[11],"8.81 upbm affinity estimate (log intensity, higher = more binding, comparable within an allelic series)"
same,binding signal,[20],"7.77 upbm affinity estimate (log intensity, higher = more binding, comparable within an allelic series)"
same,binding signal,[12],"8.75 upbm affinity estimate (log intensity, higher = more binding, comparable within an allelic series)"
same,binding signal,[40],"10.2 upbm affinity estimate (log intensity, higher = more binding, comparable within an allelic series)"
same,binding signal,[13],"8.83 upbm affinity estimate (log intensity, higher = more binding, comparable within an allelic series)"
same,binding signal,[22],"7.75 upbm affinity estimate (log intensity, higher = more binding, comparable within an allelic series)"
same,binding signal,[14],"8.8 upbm affinity estimate (log intensity, higher = more binding, comparable within an allelic series)"
same,binding signal,[25],"7.78 upbm affinity estimate (log intensity, higher = more binding, comparable within an allelic series)"
same,binding signal,[15],"8.74 upbm affinity estimate (log intensity, higher = more binding, comparable within an allelic series)"
same,binding signal,[27],"7.74 upbm affinity estimate (log intensity, higher = more binding, comparable within an allelic series)"
same,binding signal,[41],"10.4 upbm affinity estimate (log intensity, higher = more binding, comparable within an allelic series)"
same,binding signal,[29],"7.77 upbm affinity estimate (log intensity, higher = more binding, comparable within an allelic series)"
same,binding signal,[42],"7.19 upbm affinity estimate (log intensity, higher = more binding, comparable within an allelic series)"
same,binding signal,[17],"8.82 upbm affinity estimate (log intensity, higher = more binding, comparable within an allelic series)"
